Among the test systems are NCI-H23 lung; NCI-H226 lung; NCI-H322M lung; HOP-62 NSCLC; NCI-H460 lung; 786-0 renal; MDA-MB-231 breast; SF-268 CNS; SF-539 CNS; M14 melanoma; U251 CNS; PC-3 prostate; UACC-62 melanoma; SK-MEL-28 melanoma; UO-31 renal; OVCAR-3 ovarian; SW-620 colon; MCF7 breast; HCT-116 colon; KM12 colon.
What all share (assay): NCI-60 one-dose screen, 48 h (100 = growth as untreated, 0 = no growth, -100 = all killed)
What all share (conditions): 10 µM unless noted

Molecules are shown by their SMILES. Compounds without any hit were thinned out: in the full panel of roughly 83,000, 20% have a hit.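 Growth was measured after 48 h exposure to one concentration of compound in 96-well plates. Values under 10 count as active.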 Values without a mark were called inactive. Activity calls are given as the source filed them.

In the case of `C/C(=C\C(=O)O[C@H]1[C@@H]2[C@H](C)CC[C@H]2[C@]2(C)O[C@@]1(C1CCCCC1)C[C@H]2OC(=O)CO)c1ccccc1`, the growth was 50.8% in the test with NCI-H23 lung; 41.1% with NCI-H226 lung; 84.5% in the test with NCI-H322M lung; 55.1% with HOP-62 NSCLC; 13.7% in the test with NCI-H460 lung; -16% (active) with 786-0 renal. The growth in the test on MDA-MB-231 breast was 55.5%; with SF-268 CNS it was 26%; with SF-539 CNS it was 77.2%; in the test on M14 melanoma it was 47.4%; in the test with U251 CNS, 24.2%; with PC-3 prostate it was 17.9%. Further, the growth is 63.2% in the test on UACC-62 melanoma; 64.6% in the test with SK-MEL-28 melanoma; -47.2% (active) in the test with UO-31 renal; 44.4% in the test on OVCAR-3 ovarian; 43.1% in the test on SW-620 colon; 3.04% (active) in the test with MCF7 breast. For the same molecule, the growth is 7.81% (active) in the test on HCT-116 colon and 38.2% in the test on KM12 colon.

On to `O=C(/C=C/c1ccccc1)N[C@@H](CO)Cc1cnc[nH]1`, for which the growth in the test with NCI-H23 lung is 113%; in the test on NCI-H226 lung, 94%; in the test with NCI-H322M lung, 101%; in the test on HOP-62 NSCLC it was 101%; in the test on NCI-H460 lung, 105%; in the test with 786-0 renal it was 103%. The growth was 98.9% in the test on MDA-MB-231 breast; 101% in the test with SF-268 CNS; 95.6% with SF-539 CNS; 105% in the test on M14 melanoma; 101% in the test with U251 CNS; 97.9% with PC-3 prostate. The growth was 110% with UACC-62 melanoma; 99.4% with SK-MEL-28 melanoma; 98.2% in the test on UO-31 renal; 112% with OVCAR-3 ovarian; 106% in the test with SW-620 colon; 98.7% in the test with MCF7 breast. Besides, the figures for the growth with HCT-116 colon and in the test on KM12 colon were 109% and 105%, respectively.

Consider `Cc1cc([N+](=O)[O-])c(Cl)cc1NS(=O)(=O)c1ccccc1`, for which the growth in the test on NCI-H23 lung is 76.5%; in the test on NCI-H226 lung, 64.7%; with NCI-H322M lung it was 85.4%; in the test on HOP-62 NSCLC, 90%; in the test on NCI-H460 lung it was 73.2%; in the test on 786-0 renal it was 60.1%. In addition, the growth was 108% with MDA-MB-231 breast; 90.3% in the test with SF-268 CNS; 60.6% with SF-539 CNS; 62.9% with M14 melanoma; 80.9% in the test with U251 CNS; 81.2% with PC-3 prostate. Moreover, the growth with UACC-62 melanoma is 37.1%; in the test with SK-MEL-28 melanoma it was 76%; in the test with UO-31 renal it was 63.8%; in the test on OVCAR-3 ovarian it was 71.7%; with SW-620 colon, 93.9%; with MCF7 breast, 73.9%. For the same molecule, the growth was 87.3% in the test with HCT-116 colon and 80.8% in the test on KM12 colon.

Consider `NC(Cc1ccc(O)cc1)C(=O)N/N=C/c1ccc(N(CCCl)CCCl)cc1` (stereo not given), for which the growth with NCI-H23 lung was 69.6%; with NCI-H226 lung, 46.8%; with NCI-H322M lung, 102%; in the test with HOP-62 NSCLC it was 95.4%; in the test on NCI-H460 lung it was 27.1%; in the test on 786-0 renal, 43%. In addition, the growth in the test on MDA-MB-231 breast is 73.7%; in the test with SF-268 CNS, 55.9%; with SF-539 CNS, 33.3%; with M14 melanoma, 93.6%; in the test with U251 CNS, 76.7%; in the test with PC-3 prostate, 56%. The growth was 31.4% with UACC-62 melanoma; 108% with SK-MEL-28 melanoma; 52.2% in the test with UO-31 renal; 101% in the test on OVCAR-3 ovarian; 86.9% with SW-620 colon; 54.5% with MCF7 breast. The values for the growth with HCT-116 colon and in the test on KM12 colon were 84% and 75%, respectively.

Regarding `Nc1c(Br)cc2c3c(cccc13)-c1ccccc1-2`, the growth in the test on NCI-H23 lung was 61.7%; in the test on NCI-H226 lung, 89.3%; in the test on NCI-H322M lung it was 91.2%; in the test on HOP-62 NSCLC, 82.9%; in the test with NCI-H460 lung, 88.4%; in the test with 786-0 renal, 94.9%. Moreover, the growth in the test on MDA-MB-231 breast was 48.7%; with SF-268 CNS, 87.7%; with SF-539 CNS, 77.7%; with M14 melanoma, 58.5%; in the test on U251 CNS it was 60.1%; with PC-3 prostate, 47.4%. For the same molecule, the growth in the test with UACC-62 melanoma was 81.2%; in the test on SK-MEL-28 melanoma it was 99.7%; with UO-31 renal it was 42.4%; in the test on OVCAR-3 ovarian, 64.4%; in the test with SW-620 colon it was 90.4%; in the test on MCF7 breast it was 38.7%. The growth with HCT-116 colon was 81.4%; with KM12 colon it was 57.4%.

`CCC1CN1P(=O)(OCCOC)N1CC1CC` (stereo not given): the growth in the test with NCI-H23 lung was 114%; with NCI-H226 lung it was 109%; in the test with NCI-H322M lung, 101%; in the test on HOP-62 NSCLC it was 111%; in the test with NCI-H460 lung, 111%; with 786-0 renal it was 103%. Also, the growth is 107% in the test on MDA-MB-231 breast; 109% with SF-268 CNS; 97.1% in the test with SF-539 CNS; 109% in the test with M14 melanoma; 102% in the test with U251 CNS; 98.2% with PC-3 prostate. Further, the growth in the test on UACC-62 melanoma was 103%; in the test on SK-MEL-28 melanoma, 107%; in the test with UO-31 renal, 88.6%; with OVCAR-3 ovarian, 119%; in the test with SW-620 colon, 106%; with MCF7 breast it was 99.4%. In addition, the growth was 104% in the test on HCT-116 colon and 114% with KM12 colon.

Consider `[N-]=[N+]=NC(C(=O)O)c1ccccc1` (stereo not given), for which the growth in the test with NCI-H23 lung was 99.2%; with NCI-H226 lung, 125%; in the test with NCI-H322M lung, 101%; in the test on HOP-62 NSCLC it was 101%; in the test with NCI-H460 lung it was 115%; with 786-0 renal, 103%. In addition, the growth is 110% with MDA-MB-231 breast; 118% in the test with SF-268 CNS; 93.9% with SF-539 CNS; 101% in the test on M14 melanoma; 104% with U251 CNS; 112% in the test on PC-3 prostate. Besides, the growth in the test with UACC-62 melanoma is 117%; with SK-MEL-28 melanoma, 105%; with UO-31 renal it was 88.9%; in the test with OVCAR-3 ovarian, 118%; with SW-620 colon, 107%; with MCF7 breast it was 88.2%. Moreover, the growth is 101% in the test with HCT-116 colon and 111% with KM12 colon.

As for `Fc1ccc(C2=NN(c3ccccc3)C(c3sc(N(CCCl)CCCl)nc3Cl)C2)cc1` (stereo not given), the growth in the test on NCI-H23 lung is 85.4%; in the test on NCI-H226 lung, 74.1%; in the test with NCI-H322M lung, 82.3%; with HOP-62 NSCLC it was 78%; with NCI-H460 lung it was 90.7%; in the test with 786-0 renal, 92.2%. The growth in the test with MDA-MB-231 breast is 69%; in the test with SF-268 CNS it was 86.5%; in the test with SF-539 CNS it was 101%; in the test with M14 melanoma, 92.2%; with U251 CNS, 85.9%; in the test on PC-3 prostate, 68.2%. Also, the growth was 59.8% with UACC-62 melanoma; 111% in the test with SK-MEL-28 melanoma; 67.6% in the test with UO-31 renal; 91.7% with OVCAR-3 ovarian; 84.4% with SW-620 colon; 72.2% with MCF7 breast. In addition, the growth was 68.2% in the test on HCT-116 colon and 81.1% in the test with KM12 colon.
